Source: PubChem (Broad Institute)
Compounds with a hit are over-represented: about 6.8% of the library has one in this group of screens.
Pf_Dd2_growth = P. falciparum Dd2 growth inhibitors, primary screen, SYBR Green fluorescence, single dose replicates; 72 h; active compounds read low; activity change, % at 10 µM; 94,000 tested, 2.3% active; in the data active = activity change below about -80%
C_diff_growth = C. difficile growth inhibitors, primary screen, HTS | Clostridium difficile clinical isolate growth, OD600, 24 h; active compounds read low | growth activity, negative = inhibition, % at 16 µg/mL (by protocol) | AID 1259249, 2017 | 86,000 tested, 0.25% active;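 active = mean growth activity at or below -80% and every replicate also at or below -80%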;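 note: 0% = DMSO wells and -100% = levofloxacin 16 µg/mL wells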
T_cruzi_growth = T. cruzi intracellular proliferation inhibitors, primary screen, cell-based, beta-gal Tulahuen parasites, NIH3T3 host, luminescence; T. cruzi beta-gal in NIH3T3, GalScreen luminescence, 90 h; inhibition, % at 8.34 µM; 77,000 tested, 5.9% active;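 active = mean inhibition above about 93%, with at least 55% of replicates each passing it, limit read from the data, passing the limit was not always enough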
* = called active by the depositor; / = no result shown.

SMILES Pf_Dd2_growth C_diff_growth T_cruzi_growth
CN1c2ccc(C3=CCCCC3)cc2[C@H]2[C@H](CCN2C(=O)C2CC2)[C@@H]1CO -88.5* 26.0 /
CN1[C@@H]2CN(C(=O)C3CCOCC3)c3ccccc3[C@@H]2[C@@H]1CO 27.4 -0.6 -7.6
CO[C@H]1CN(C)C(=O)c2ccc(NC(=O)C3CC3)cc2OC[C@H](C)N(C(=O)c2cccnc2)C[C@H]1C 19.7 / -31.1
CN1C(=O)c2cc(NC(=O)c3cscn3)ccc2OC[C@H]2O[C@H](CC(=O)N3CCCCC3)CC[C@H]21 -11.0 7.3 14.8
C[C@H](CO)N1C[C@H](C)[C@H](CN(C)C(=O)Nc2cccc3ccccc23)OCCCC[C@H](C)Oc2ccc(NC(=O)Cc3ccccc3)cc2C1=O -82.5* 11.4 41.9
COc1ccc(NC(=O)N(C)C[C@H]2OCCCC[C@@H](C)Oc3ccc(NC(=O)Nc4ccc(C(F)(F)F)cc4)cc3C(=O)N([C@H](C)CO)C[C@H]2C)cc1 -83.1* 6.0 115.8*
C[C@H](CO)N1C[C@H](C)[C@H](CN(C)S(=O)(=O)c2ccc(Cl)cc2)Oc2ccc(NC(=O)CCCCCC(=O)Nc3ccccc3N)cc2C1=O -74.4 -22.1 /
CC(C)NC(=O)N1[C@@H](CO)[C@@H](c2ccccc2)C12CN(Cc1ccc(F)cc1)C2 -83.7* 3.8 /
CCS(=O)(=O)N1CCCCN2[C@H](CO)[C@H](c3ccc(-c4ccc(C#N)cc4)cc3)[C@@H]2C1 -39.0 1.2 55.0
Cc1noc(C)c1S(=O)(=O)Nc1ccc2c(c1)C(=O)N([C@@H](C)CO)C[C@@H](C)[C@@H](CN(C)Cc1ccc(-c3ccccc3)cc1)O2 7.1 5.5 55.4
C[C@H]1CN([C@@H](C)CO)C(=O)c2cc(C#Cc3ccccc3F)cnc2O[C@@H]1CN(C)C(=O)C1CCCCC1 -84.6* -0.1 /
C[C@H]1CN([C@@H](C)CO)C(=O)c2cc(NC(=O)C3CC3)ccc2O[C@@H]1CN(C)Cc1ccc(C(=O)O)cc1 1.5 1.6 -15.3
COc1ccc2c3c(n(C)c2c1)[C@H](CO)N(CC1CC1)CC31CCN(Cc2ccc(F)cc2)CC1 -85.2* 11.8 /
Cn1cnc(S(=O)(=O)N2CC[C@@H]3[C@H](CO)Nc4ccc(C#Cc5ccccc5)cc4[C@@H]32)c1 22.4 -17.8 8.3
CC(C)CC#Cc1ccc([C@H]2[C@H](CO)N3C(=O)CN(C(=O)NC4CCCC4)C[C@@H]23)cc1 -0.5 -20.9 /
N#Cc1ccc(-c2ccc([C@H]3[C@@H](CO)N4C(=O)CN(C(=O)Cc5ccccc5)C[C@@H]34)cc2)cc1 -85.3* -0.6 /
COc1ccc(S(=O)(=O)N(C)C[C@H]2Oc3ccc(NC(=O)Cn4cnnn4)cc3C(=O)N([C@H](C)CO)C[C@@H]2C)cc1 0.8 -0.7 -79.7
C[C@@H]1CCCCO[C@H](CN(C)C(=O)Nc2ccc(F)cc2)[C@@H](C)CN([C@@H](C)CO)C(=O)c2cc(NC(=O)C3CCCCC3)ccc2O1 -86.4* 7.6 65.8
OC[C@H]1[C@H](c2ccc(C#Cc3ccccc3F)cc2)[C@H]2CN(CC3CCOCC3)CCCCN21 -2.6 -1.7 66.4
COc1ccccc1-c1ccc([C@@H]2[C@H](C#N)N(C(=O)C3CCC3)[C@H]2CO)cc1 11.8 7.4 14.9
C[C@@H](NC(=O)C[C@@H]1C=C[C@@H](NC(=O)C2CC2)[C@H](CO)O1)c1ccccc1 5.7 2.6 /
C[C@H](CO)N1C[C@H](C)[C@@H](CN(C)Cc2ccccc2)Oc2ccc(NC(=O)Cc3cn(C)c4ccccc34)cc2CC1=O -82.2* -5.3 70.2
C[C@@H]1CN([C@H](C)CO)C(=O)c2cc(C#CCc3ccccc3)cnc2O[C@H]1CN(C)C(=O)C1CCC1 -87.3* 2.2 67.1
COc1cccc(CN2CC3(CCN(CC4CC4)CC3)c3c([nH]c4cc(OC)ccc34)[C@H]2CO)c1 -92.3* 12.2 /
CCNC(=O)C[C@@H]1CC[C@H]2[C@@H](COC[C@@H](O)CN2C(=O)Nc2ccc(C(F)(F)F)cc2)O1 -32.0 -100.0* -62.9
SMILES Pf_Dd2_growth C_diff_growth T_cruzi_growth
CCCC(=O)N1CC2(CCN(C(=O)Nc3cccc(F)c3)CC2)c2c(n(C)c3cc(OC)ccc23)[C@H]1CO -86.0* 1.2 /
C[C@H](CO)N1C[C@H](C)[C@H](CN(C)Cc2ccc(C(F)(F)F)cc2)OCc2ccccc2-c2c(n(C)c3ccccc23)C1=O -82.9* 1.5 /
C[C@@H]1CN([C@@H](C)CO)C(=O)c2c(c3ccccc3n2C)-c2ccccc2CO[C@@H]1CN(C)C(=O)C1CC1 8.7 -3.8 76.7
CN1CCN(C(=O)C[C@H]2CC[C@H]3[C@H](COc4ccc(NC(=O)c5ccc(F)c(F)c5)cc4C(=O)N3C)O2)CC1 0.8 17.1 68.7
COCC(=O)N1C[C@H](C)[C@@H](OC)CN(C)C(=O)c2ccc(NC(=O)c3ccc(OC)cc3)cc2OC[C@@H]1C 4.8 -8.4 /
CCCC#Cc1ccc([C@H]2[C@H]3CN(Cc4cccnc4)CCCCN3[C@H]2CO)cc1 -33.5 0.8 74.9
C[C@H](CO)N1C[C@H](C)[C@@H](CN(C)S(=O)(=O)c2ccc(Cl)cc2)Oc2ccc(NC(=O)CCC(F)(F)F)cc2C1=O -46.5 1.7 3.6
Cc1noc(C)c1S(=O)(=O)N(C)C[C@H]1OCCCC[C@@H](C)Oc2ccc(NC(=O)C3CCCCC3)cc2C(=O)N([C@@H](C)CO)C[C@@H]1C -81.9* 9.0 58.6
C[C@H](CO)N1C[C@H](C)[C@@H](CN(C)S(=O)(=O)c2ccc(F)cc2)Oc2cc(C#Cc3ccncc3)ccc2S1(=O)=O -59.4 3.6 92.9
C[C@@H]1CN([C@@H](C)CO)C(=O)c2cc(NC(=O)NC3CCCCC3)ccc2O[C@@H](C)CCCCO[C@H]1CN(C)Cc1ccncc1 27.4 0.5 16.2
CCCN1C[C@H](C)[C@@H](OC)CN(C)C(=O)c2ccc(NC(=O)C3CCC3)cc2OC[C@H]1C -6.1 / 19.5
C/C=C/c1ccc2c(c1)O[C@@H](CN(C)S(=O)(=O)c1ccccc1)[C@@H](C)CN([C@@H](C)CO)S2(=O)=O -35.7 11.3 65.4
C[C@@H]1CN([C@H](C)CO)C(=O)c2cc(-c3ccc(C#N)cc3)cnc2O[C@H]1CN(C)C(=O)Nc1ccc(C(F)(F)F)cc1 -94.3* / /
C[C@H]1CN([C@@H](C)CO)C(=O)c2cc(NC(=O)Nc3cccc4ccccc34)ccc2O[C@@H]1CN(C)C(=O)Nc1cccc2ccccc12 -24.0 0.8 29.2
COCC#Cc1ccc(CC[C@H]2O[C@H]3CC[C@H](CO)O[C@H]3C[C@@H]2n2cc(C(C)(C)O)nn2)cc1 -29.5 -1.1 /
CC(C)C#Cc1ccc2c(c1)O[C@H](CN(C)Cc1ccncc1)[C@@H](C)CN([C@@H](C)CO)S2(=O)=O -65.3 7.5 117.1*
CCCC#Cc1ccc2c(c1)O[C@H](CN(C)C(=O)CC1CC1)[C@H](C)CN([C@H](C)CO)S2(=O)=O -39.1 1.5 56.6
C[C@@H]1CN([C@@H](C)CO)C(=O)c2cc(NC(=O)Cc3cn(C)c4ccccc34)ccc2O[C@@H]1CN(C)C(=O)NC1CCCCC1 -61.4 -7.0 40.0
